According to PubChem BioAssay AID1159580 (chemical genetic matrix, 2015):
Values joined by “and” are separate entries in the source; they are usually repeats but may differ in a detail not shown here. Equal entries are not always repeated. The whole screen tested about 5,500 compounds, of which about 2,000 (36%) were called active. Another 18% or so got no clear call; they are omitted. Cut-off read from the data, not from the text of the source: active = normalized growth mostly below about 0.91 (no sharp cut-off); inconclusive = no clear call, values can overlap the other calls; inactive = mostly above about 0.92. The list shows a part of the results.

Experiment: chemical genetic growth profiling, strain panel (AID 1159580);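 note: tested at 20 µM; growth read once vehicle control cultures reached saturation at 30 °C; 1 = growth at the plate median or of vehicle wells; lower values mean less growth of the strain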
Settings: S. cerevisiae deletion strains, growth OD

Measured: normalized growth

CC(=O)OCC(=O)[C@@]1(O)[C@H](OC(C)=O)CC2C3CCC4=CC(=O)C=C[C@]4(C)[C@@]3(F)[C@@H](O)C[C@@]21C (some centres not stated)
inactive: locus YAL013W, strain DEP1, stronger effect = lower value 0.993 | locus YAL021C, strain ccr4, stronger effect = lower value 0.982 | locus YAL026C, strain drs2, stronger effect = lower value 0.959 | locus YAL030W, strain snc1, stronger effect = lower value 0.995 | locus YBL061C, strain skt5, stronger effect = lower value 1 | locus YBR009C, strain hhf1, stronger effect = lower value 0.923 | locus YBR021W, strain FUR4, stronger effect = lower value 0.986 | locus YBR023C, strain chs3, stronger effect = lower value 0.981 | locus YBR171W, strain sec66, stronger effect = lower value 0.985 | locus YBR229C, strain ROT2, stronger effect = lower value 0.951 | locus YBR231C, strain swc5, stronger effect = lower value 1.01 | locus YBR279W, strain paf1, stronger effect = lower value 0.987 | locus YCL011C, strain gbp2, stronger effect = lower value 0.947 | locus YCL016C, strain dcc1, stronger effect = lower value 0.965 | locus YCL029C, strain bik1, stronger effect = lower value 0.99 | locus YCL069W, strain vba3, stronger effect = lower value 0.983 | locus YCR088W, strain abp1, stronger effect = lower value 0.987 | locus YDL005C, strain med2, stronger effect = lower value 0.993 | locus YDL035C, strain GPR1, stronger effect = lower value 0.973 | locus YDL040C, strain nat1, stronger effect = lower value 1 | locus YDL074C, strain BRE1, stronger effect = lower value 0.947 | locus YDL101C, strain DUN1, stronger effect = lower value 0.98 | locus YDL134C, strain PPH21, stronger effect = lower value 0.994 | locus YDL185W, strain tfp1, stronger effect = lower value 0.99 | locus YDL192W, strain arf1, stronger effect = lower value 0.997 | locus YDR001C, strain nth1, stronger effect = lower value 0.959 | locus YDR069C, strain doa4, stronger effect = lower value 1.01 | locus YDR101C, strain arx1, stronger effect = lower value 1.01 | locus YDR137W, strain rgp1, stronger effect = lower value 0.98 | locus YDR159W, strain sac3, stronger effect = lower value 0.923 | locus YDR162C, strain NBP2, stronger effect = lower value 0.988 | locus YDR195W, strain ref2 1.03 | locus YDR297W, strain sur2, stronger effect = lower value 0.987 | locus YDR318W, strain mcm21, stronger effect = lower value 0.994 | locus YDR334W, strain swr1, stronger effect = lower value 0.982 | locus YDR335W, strain msn5, stronger effect = lower value 0.983 | locus YDR388W, stronger effect = lower value 1 | locus YDR392W, strain spt3, stronger effect = lower value 0.913 | locus YDR502C, strain sam2, stronger effect = lower value 1 | locus YEL003W, strain gim4, stronger effect = lower value 0.992 | locus YEL037C, strain rad23, stronger effect = lower value 0.983 | locus YEL061C, strain CIN8 (second series), stronger effect = lower value 0.973 | locus YEL061C, strain CIN8, stronger effect = lower value 0.991 | locus YER015W, strain faa2, stronger effect = lower value 1 | locus YER016W, strain bim1, stronger effect = lower value 0.961 | locus YER110C, stronger effect = lower value 0.974 | locus YER111C, strain swi4, stronger effect = lower value 0.976 | locus YER155C, strain BEM2 (second series), stronger effect = lower value 1.04 | locus YER155C, strain BEM2, stronger effect = lower value 0.998 | locus YER167W, strain BCK2, stronger effect = lower value 0.991 | locus YFR010W, strain ubp6, stronger effect = lower value 0.983 | locus YGL078C, strain dbp3, stronger effect = lower value 0.995 | locus YGL086W, strain mad1, stronger effect = lower value 0.99 | locus YGL167C, strain pmr1, stronger effect = lower value 0.998 | locus YGL173C, strain kem1, stronger effect = lower value 1.01 | locus YGL227W, strain vid30, stronger effect = lower value 0.979 | locus YGL240W, strain doc1, stronger effect = lower value 1.02 | locus YGL248W, strain PDE1, stronger effect = lower value 0.975 | locus YGL253W, strain hxk2, stronger effect = lower value 0.964 | locus YGR135W, strain pre9, stronger effect = lower value 0.997 | locus YGR252W, strain gcn5, stronger effect = lower value 0.967 | locus YHR013C, strain ard1, stronger effect = lower value 0.948 | locus YHR027C, strain rpn1, stronger effect = lower value 0.966 | locus YHR030C, strain SLT2, stronger effect = lower value 0.995 and 0.971 | locus YHR079C, strain IRE1 (second series), stronger effect = lower value 1.01 | locus YHR079C, strain IRE1, stronger effect = lower value 0.964 | locus YHR094C, strain hxt1, stronger effect = lower value 1.01 | locus YHR129C, strain ARP1, stronger effect = lower value 0.977 | locus YHR142W, strain chs7, stronger effect = lower value 0.957 | locus YHR200W, strain rpn10, stronger effect = lower value 0.997 | locus YIL066C, strain RNR3, stronger effect = lower value 0.981 | locus YIL073C, strain SPO22, stronger effect = lower value 1.02 | locus YIL125W, strain kgd1, stronger effect = lower value 0.996 | locus YIR030C, strain dcg1, stronger effect = lower value 0.989 | locus YJL092W, strain hpr5, stronger effect = lower value 0.991 | locus YJL095W, strain BCK1 (second series), stronger effect = lower value 0.986 | locus YJL095W, strain BCK1, stronger effect = lower value 0.945 and 0.981 | locus YJL115W, strain asf1, stronger effect = lower value 0.972 | locus YJL129C, strain trk1, stronger effect = lower value 0.988 | locus YJL134W, strain LCB3, stronger effect = lower value 0.993 | locus YJL154C, strain vps35, stronger effect = lower value 0.986 | locus YJL164C, strain tpk1, stronger effect = lower value 0.974 | locus YJL166W, strain qcr8, stronger effect = lower value 1.04 | locus YJL168C, strain set2, stronger effect = lower value 0.999 | locus YJL187C, strain SWE1 (second series), stronger effect = lower value 0.975 | locus YJL187C, strain SWE1, stronger effect = lower value 0.984 | locus YJR043C, strain POL32, stronger effect = lower value 0.992
